{"source": "the supplement of paper PMC10941209"}
{"system": "Toxoplasma gondii RH 2F1 tachyzoites (intracellular in HFF)", "experiment": "parasite survival relative to DMSO control; higher = less antiparasitic activity, active = 20 or less", "settings": "1 µM; 72 h", "how_it_was_run": "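Intracellular Toxoplasma gondii RH-2F1 tachyzoites, which express β-galactosidase, were grown in HFF cells (5 × 10^3 cells/well, 96-well plates) infected with 5 × 10^3 parasites in D2 medium for 3 h, then treated with compound at 1 μM for 72 h at 37°C in 5% CO2. Cells were lysed for 15 min, then CPRG was added and absorbance read at 570 nm after 30 min. Survival is the signal as a percentage of DMSO-treated infected controls, from 2 or more biological replicates.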"}
{"smiles": "Oc1c(C(Nc2nc3ccccc3s2)c2ccc(OC(F)F)cc2)ccc2cccnc12", "note": "(stereo not given)", "parasite survival": "4.28% (active)"}
{"smiles": "CCC(C)(C)c1ccc(CC(C)CN2C[C@@H](C)O[C@@H](C)C2)cc1", "note": "(stereo not given in full)", "parasite survival": "35.1% (inactive)"}
{"smiles": "O=C(N[C@H](Cc1cccc2ccccc12)C(=O)NCCc1c[nH]cn1)C1Cc2ccccc2C1", "parasite survival": "33.7% (inactive)"}
{"smiles": "Oc1cc(-c2cccc3ccccc23)[nH]n1", "parasite survival": "55.1% (inactive)"}
{"smiles": "CCCCN1C[C@H](O)[C@@H](O)[C@H](O)[C@H]1CO", "parasite survival": "61.5% (inactive)"}
{"smiles": "CC(C)(C)OC(=O)NCc1ccc(C(=O)N[C@H]2CCOC2=O)cc1", "parasite survival": "35% (inactive)"}
{"smiles": "O=C1C=C(c2ccccc2)S(=O)(=O)c2ccccc21", "parasite survival": "44.4% (inactive)"}
{"smiles": "O=c1nc(N2CCN(CC3CCCCC3)CC2)sc2c([N+](=O)[O-])cc(C(F)(F)F)cc12", "parasite survival": "43.6% (inactive)"}
{"smiles": "CCn1cc(C(=O)O)c(=O)c2cc(F)c(N3CCNC(C)C3)c(F)c21", "note": "(stereo not given)", "parasite survival": "76% (inactive)"}
{"smiles": "CC(C)Oc1ccc(-c2nc(-c3cccc4c3CC[C@@H]4NCCO)no2)cc1C#N", "parasite survival": "41.9% (inactive)"}
